Records with an inconclusive call do not appear. Where a call stands in place of a potency, no number is given. Activity calls are given as the source filed them. Calls come from the whole dose curve; as a rule, active = well fitted activation curve with a large enough effect; inconclusive = small, poorly fitted or top-dose-only effect; inactive = flat fitted curve, though single readings scatter.

The nature of the assay: FLuc inhibitory activity for the follow-up compounds in a cell-based translational read-through assay. To be noted: GripTite 293 FLucUGA read-through, luminescence, 48 h; series mostly up to 38.3 µM. The text has this: NCGC Assay Overview: Firefly (Photinus pyralis) luciferase is one of the most commonly used transcriptional reporters. It is considered one of the more dynamically responsive reporters - that is, responsive to changes in reporter transcription - as it requires no post-translational modifications and is enzymatically active directly after protein synthesis (Wood, 1998). With no endogenous expression in mammalian cells and without the requirement of external excitation, it offers very little background signal, thus generally providing excellent signal to background for most assays. Previous profiling work to determine the prevalence of compounds that affect FLuc enzymatic activity (PubChem AID 411) identified that ~3% of the MLSMR library (then at ~72K) inhibited FLuc (Auld et al., 2008). […] Of the compounds identified in this profile that inhibited FLuc, 151 compounds were selected for further analysis, in an effort to better understand their mode of inhibiting FLuc. The assay described here was to determine the activity of the compounds in a cell-based firefly luciferase reporter gene assay originally designed to identify compounds that enchanced translational read-through of a FLuc cDNA that contained a premature stop codon (Auld et al., 2009; Auld et al., 2010). Compounds that enhance translational read-through or compounds that stabilize FLuc intracellularly are identified as active compounds in the assay.
NCGC Assay Protocol Summary: Reagents: Transient transfection of FlucUGA construct: TransFast Transfection Reagent (Promega #E2431); FLucUGA construct (refer to Auld et al., 2009) #GripTite 293 MSR Cell Line (Invitrogen #R795-07) #Complete growth media: DMEM (Invitrogen #11965), 10% HIFBS, 0.1mM MEM NEAA, 5mL/L pen-strep (of 5000U/mL stock), 600ug/mL Geneticin #Assay media: DMEM without phenol red (Invitrogen #21063), 5% charcoal-stripped HIFBS (Hyclone #SH30071.03), 0.1mM MEM NEAA In-house detection reagent: 300mM Tris-HCl, 300mM Trizma base, 300mM MgCl, 1% Triton-X100, 5mM DTT, 500uM Coenzyme A trilithium salt (Sigma #C3019),450uM ATP (Sigma #A7699), 1mM D-luciferin sodium salt monohydrate (Biosynth #L8240) Control compounds used were two known firefly luciferase inhibitors (3-(5-(3-chlorophenyl)-1,2,4-oxadiazol-3-yl)benzoic acid and 5-(2-fluorophenyl)-3-phenyl-1,2,4-oxadiazole), and DMSO. Assay Summary: Transient transfection of FlucUGA construct: Day 1: GripTite cells were plated in T175 flasks at a density of 1.75 x 10^7 cells/T175 flask in complete growth media without Geneticin and allowed to grow ON in a 37 degrees Celsius incubator. Day 2: Cells in T175 flask were transfected - with 10ug of DNA and 30uL Transfast in 12mL complete growth media without serum and without Geneticin for 4 hours at 37 degrees Celsius. After incubation, cells were trypsinized, spun down, and resuspended to a concentration of 3.3 x 10^5 cells/mL in assay media. 6uL of cells in assay buffer were dispensed at 2000cells/well (3.3 x 10^5 cells/mL) into Greiner solid-white TC-treated 1536-well plates using a Multidrop Combi (Thermo Fisher Scientific). Plates were incubated for one hour at 37 degree Celsius, 95% humidity, 5% CO2. These assay plates were then treated with 23nL of compound or DMSO using a Kalypsys pin tool, which allows for delivery of a 12-point titration of each compound to the assay plate, with a final compound concentration ranging from approximately ~38uM to 0.2nM. Assay plates were then incubated for 48 hours. After incubation, plates were washed three times with DPBS (7uL/well). After the third wash, 6uL of DPBS was added to each well. 3uL of 3X luciferase detection reagent was then added to each well using a flying reagent dispenser (FRD). After a 15 minute incubation to allow for cell lysis, luciferase activity was measured using a ViewLux CCD imager (PerkinElmer), with an average exposure time of 2-12 seconds.
On to `CC(C)c1ccc(C(=O)Nc2ccc(-c3nc4ccccc4s3)c(Cl)c2)cc1`, for which the Potency result is “inactive”.

Regarding `CC(C)(C)C(=O)Nc1ccc(-c2nc3ccccc3s2)cc1`, the Potency is 0.0318 µM (active). Next, `COc1ccc(-c2nc3ccccc3s2)cc1NC(=O)c1ccc(F)cc1`: “inactive”; `CCOc1ccc2nc(NC(=O)c3cc([N+](=O)[O-])ccc3N3CCOCC3)sc2c1`: “inactive”. For the compound `O=C(O)c1cccc(NC(=O)c2cccc(S(=O)(=O)Nc3cccc(F)c3)c2)c1`, the Potency entry is “inactive”.

In the case of `O=C(O)c1ccc(NC(=O)c2ccccc2NC(=O)c2cccc(Br)c2)cc1`, the Potency entry is “inactive”. `O=C(Nc1ccccc1C(=O)O)c1ccc(NC(=O)C2CCCCC2)cc1`: the Potency result was “inactive”. Next, `COc1c(C)cccc1C(=O)Nc1ccc(-c2nc3ccccc3s2)c(Cl)c1`: “inactive”; `COc1cc(OC)cc(C(=O)Nc2ccc(-c3nc4ccccc4s3)c(C)c2)c1`: “inactive”; `O=C(Nc1ccccc1C(=O)O)c1cc(S(=O)(=O)Nc2cccc(F)c2)ccc1Cl`: “inactive”. On to `Cc1cccc(NS(=O)(=O)c2cccc(C(=O)Nc3cccc(C(=O)O)c3)c2)c1`, for which the Potency result was “inactive”. To `COc1ccc(C(=O)Nc2ccccc2C(=O)Nc2ccc(C(=O)O)cc2)cc1` belongs 25.2 µM (active). For the compound `COc1ccc2nc(NC(=O)c3ccc(S(=O)(=O)N4CCCC(C)C4)cc3)sc2c1` (stereo not given), the Potency entry is “inactive”. Next, `COc1ccccc1C(=O)Nc1ccc(C(=O)O)cc1`: “inactive”; `Cc1ccc(C(=O)Nc2cccc(C(=O)O)c2)cc1S(=O)(=O)N1CCCCC1`: 0.895 µM (active); `Nc1ccc(-c2nc3cc(N)ccc3s2)cc1`: 14.2 µM (active). Next, `COc1ccc(-c2cccc(C(=O)Nc3cccc(C(=O)O)c3)c2)cc1`: 11.3 µM (active).

For the compound `Nc1ccc(-c2nc3ccc(C(=O)O)cc3s2)cc1`, the Potency was 0.283 µM (active). Next, `CC(=O)Nc1cccc(C(=O)Nc2ccccc2C(=O)O)c1`: “inactive”; `COc1ccc2nc(NC(=O)c3ccccc3C(=O)O)sc2c1`: “inactive”; `O=C(O)c1ccccc1NC(=O)c1ccccc1Nc1ccccc1`: “inactive”.

On to `COc1ccc2nc(NC(=O)c3cccc(S(=O)(=O)N4CCOCC4)c3)sc2c1`, for which the Potency result is “inactive”. Next, `CCCC(=O)Nc1nc2ccc(OCC)cc2s1`: 12.6 µM (active); `O=C(O)c1cccc(NC(=O)c2cccc(NC(=O)C3CCCO3)c2)c1` (stereo not given): “inactive”; `Cc1ccc(C(=O)Nc2cccc(C(=O)O)c2)cc1S(=O)(=O)N1CCCC1`: 2 µM (active).

With `O=C(Nc1ccccc1C(=O)O)c1cccc(S(=O)(=O)Nc2ccc(Br)cc2)c1`, the Potency result was “inactive”. As for `Cc1ccc(C(=O)Nc2cccc(C(=O)O)c2)cc1`, the Potency is 4.49 µM (active). Next, `O=C(Nc1ccccc1C(=O)O)c1cc(S(=O)(=O)Nc2ccccc2)ccc1Cl`: “inactive”. Consider `COc1ccc2nc(NC(=O)CCc3nc(-c4ccccc4F)no3)sc2c1`, for which the Potency result was “inactive”. To `Cc1ccc(C(=O)O/N=C(\N)c2ccccn2)cc1` belongs 3.56 µM (active); to `O=C(Cc1ccccc1)Nc1ccc(C(=O)Nc2ccccc2C(=O)O)cc1`, “inactive”. To `COc1ccc2nc(NC(=O)c3ccco3)sc2c1` belongs 0.634 µM (active); to `CN=c1scc(-c2ccccc2F)n1/N=C/c1ccc[nH]1`, 0.0504 µM (active). To `Cc1ccc(S(=O)(=O)N2CCOCC2)cc1C(=O)Nc1ccccc1C(=O)O` belongs “inactive”; to `COc1ccc2nc(NC(=O)CCc3ccc(OC)c(OC)c3)sc2c1`, “inactive”; to `COc1ccc(-c2nc3ccccc3s2)cc1O`, 5.65 µM (active).

As for `CCOc1ccc2nc(NC(=O)c3cccnc3)sc2c1`, the Potency was 14.2 µM (active). Next, `COc1ccccc1C(=O)Nc1ccc(C(=O)Nc2ccccc2C(=O)O)cc1`: “inactive”; `O=C(Nc1ccccc1C(=O)O)c1ccc(NC(=O)C2CCCO2)cc1` (stereo not given): “inactive”; `O=C(Nc1ccccc1C(=O)O)c1cccc(S(=O)(=O)N2CCCC2)c1`: “inactive”.

The record behind these values is PubChem BioAssay AID602476 (National Center for Advancing Translational Sciences (NCATS), 2012).
